Results on 32 compounds are retold here after PubChem BioAssay (NCATS).

Records with an inconclusive call do not appear. Entries that show only a call come without a potency. Activity calls are given as the source filed them. The call rests on the fitted dose curve; in most records, active means well fitted inhibition curve with a large enough effect; inconclusive means small, poorly fitted or top-dose-only effect; inactive means no such curve, though single readings can be large or run the other way.
Potency means the concentration at half of the fitted maximal effect.

The assay in a line: NS1 protein of Zika virus - qHTS assay to identify small molecule inhibitors in human HEK 293 cells (AID 1347053). Further: nearly all actives have a fitted effect of over 55% in size. To be noted: HEK293 ZIKV MR766 infection, NS1 TR-FRET, 24 h; series mostly up to 46.1 µM. In short, it runs like this: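 HEK 293 cells, seeded 20 h at 37 C, were pretreated with compound 1 h, then infected with ZIKV MR766 (MOI = 0.5) for 24 h. NS1 was read by TR-FRET with two anti-NS1 antibodies, normalized to uninfected and infected wells.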
Background: qHTS replaces the single test concentration by a dilution series.
Regarding `N[C@H]1CN(c2c(F)cc3c(=O)c(C(=O)O)cn(C4C[C@@H]4F)c3c2Cl)CC12CC2` (some centres not stated), the Potency entry is “inactive”.

With `CC(C)Oc1ccc(C(=O)N[C@H](CNC(=O)CN(C)C)Cc2ccc(-c3cn4cccc([C@H](C)O)c4n3)cc2)cc1Cl`, the Potency was 20.9 µM (active).

For `C=CC(=O)Nc1cccc(Nc2nc(NC3CCC(N(C)C)CC3)nc3c2ncn3C(C)C)c1` (configuration not stated), the Potency is 11.8 µM (active).

Turning to `CCc1nc(-c2cccc(C)c2)c(-c2ccnc(NC(=O)c3ccccc3)c2)s1`, the Potency is 10.5 µM (active).

Regarding `CC[C@@]1([C@@H]2O[C@@H]([C@H]3O[C@@](O)(CO)[C@H](C)C[C@H]3C)C[C@H]2C)CC[C@H]([C@]2(C)CC[C@]3(C[C@H](O)[C@@H](C)[C@@H]([C@@H](C)[C@@H](OC)[C@H](C)C(=O)O)O3)O2)O1`, the Potency was 1.29 µM (active).

On to `CCOc1cc2c(c(F)c1OCC)C(=N)N(CC(=O)c1cc(N3CCOCC3)c(OC)c(C(C)(C)C)c1)C2`, for which the Potency entry was “inactive”.

For the compound `CC(C)(N)c1ccc(-c2nc3ccccc3nc2-c2ccccc2)cc1`, the Potency was 18.7 µM (active).

Take `CC(C)(C)[C@H](NC(=O)c1ccc(N)c(Cl)c1)C(=O)N1CCC[C@@H]1C(=O)N[C@H](C#N)CC(=O)O`: the activity change, negative = inhibition is 0.927% [at 4.81 µM] (inactive).

Consider `O=C(NNC(=O)c1ccc(CNS(=O)(=O)c2ccc(F)c(Cl)c2)cc1)c1ccccc1`, for which the Potency result was “inactive”.

Regarding `C[C@@H](NCc1cc2ccccc2[nH]1)c1cccc2ccccc12`, the Potency entry was “inactive”.

Take `COc1cc(OC)c(C=CS(=O)(=O)Cc2ccc(OC)c(NCC(=O)O)c2)c(OC)c1`: the Potency was 0.469 µM (active).

With `O=c1c(O)c(-c2ccc(O)c(O)c2)oc2cc(O)ccc12`, the Potency entry is “inactive”.

Turning to `Oc1cc2c(cc1O)C1c3ccc(O)c(O)c3OCC1(O)C2` (configuration not stated), the Potency entry was “inactive”.

Regarding `C=C(C)[C@@H]1CC[C@]2(C(=O)O)CC[C@]3(C)[C@H](CC[C@@H]4[C@@]5(C)CC[C@H](O)C(C)(C)[C@@H]5CC[C@]43C)[C@@H]12`, the Potency entry is “inactive”.

Take `COc1ccc(C(C)=O)c(O)c1`: the Potency result is “inactive”.

Consider `CC(C)C[C@H](NC(=O)CNC(=O)c1cc(Cl)ccc1Cl)B1OC(=O)CC(CC(=O)O)(C(=O)O)O1` (some centres not stated), for which the Potency was 0.209 µM (active).

As to `CC(=O)O[C@H]1C[C@@H]2CC[C@H]3[C@H]4C[C@H]([N+]5(C)CCCCC5)[C@@H](OC(C)=O)[C@@]4(C)CC[C@@H]3[C@@]2(C)C[C@H]1N1CCCCC1`, the Potency result is “inactive”.

Consider `Nc1cccc2c1C(=O)N(C1CCC(=O)NC1=O)C2=O` (configuration not stated), for which the Potency result is “inactive”.

Consider `COc1cccc2c1C(=O)c1c(O)c3c(c(O)c1C2=O)C[C@@](O)(C(=O)CO)C[C@@H]3O[C@H]1C[C@H](N)[C@H](OC2CCCCO2)[C@H](C)O1` (some centres not stated), for which the Potency was 2.96 µM (active).

Regarding `CC(C)(O)CC[C@@H](O)[C@](C)(O)[C@H]1CC[C@@]2(O)C3=CC(=O)[C@@H]4C[C@@H](O)[C@@H](O)C[C@]4(C)[C@@H]3CC[C@]12C`, the Potency result is “inactive”.

As to `OCC(O)C(O)C(O)CO` (configuration not stated), the Potency entry was “inactive”.

As to `O=C(O)C(=O)Nc1cccc(C2=NN=N[N]2)c1`, the Potency entry was “inactive”.

For the compound `C=C1CCC2[C@](C)(CO)C(O)CC[C@]2(C)C1CC=C1C(=O)OCC1O` (some centres not stated), the Potency entry is “inactive”.

On to `C[C@H](NC(=O)Cc1cc(F)cc(F)c1)C(=O)N[C@H](C(=O)OC(C)(C)C)c1ccccc1`, for which the Potency entry is “inactive”.

On to `CNC(=O)c1cccc(-c2ccc3c(N4CCOC[C@H]4C)nc(N4CCOC[C@H]4C)nc3n2)c1`, for which the Potency entry is “inactive”.

Take `CCC[C@H]1C[C@H](C(=O)N[C@@H]([C@@H]2O[C@@H](SC)[C@@H](O)[C@@H](O)[C@@H]2O)[C@H](C)Cl)N(C)C1`: the Potency entry was “inactive”.

With `C[C@H]1O[C@H](O[C@H]2[C@H](O)[C@@H](O)[C@@H](O[C@H]3[C@H](O)[C@@H](O)C(O)O[C@H]3CO)O[C@H]2CO)[C@H](O)[C@@H](O)[C@H]1N[C@H]1C=C(CO)[C@@H](O)[C@H](O)[C@@H]1O` (some centres not stated), the Potency entry is “inactive”.

Turning to `C=C[C@@H]1CN2CCC1C[C@H]2[C@H](O)c1ccnc2ccc(OC)cc12` (some centres not stated), the Potency result was “inactive”.

For the compound `CN(N=O)C(=O)N[C@H]1C(O)OC(CO)[C@@H](O)[C@H]1O` (some centres not stated), the Potency result was “inactive”.

Turning to `CC(=O)[C@]1(O)Cc2c(O)c3c(c(O)c2[C@@H](O[C@H]2C[C@H](N)[C@@H](O)[C@H](C)O2)C1)C(=O)c1ccccc1C3=O`, the Potency was 1.05 µM (active).

For the compound `O=S(=O)(O)CCSSCCS(=O)(=O)O`, the Potency result was “inactive”.

As for `COC[C@H](NC(=O)c1cnc(C)s1)C(=O)N[C@@H](COC)C(=O)N[C@@H](Cc1ccccc1)C(=O)[C@@]1(C)CO1`, the Potency is 1.18 µM (active).
